Laboratory results as given in the supplement of paper PMC10849652.
Of roughly 8,800 targets only a part is listed; those with a hit were picked by preference. About 0.5% of all pairs of compound and target were hits. Unmarked numbers belong to inactive results.

What was measured:
Assay in all cases: log2 fold change, soluble protein after heating vs DMSO (PISA); higher = thermal stabilisation; K562 lysate, 10 uM; active = over 0.2 and 3.5 SD of the protein, either way, in both replicates (recomputed)
lapatinib = compound: CS(=O)(=O)CCNCc1ccc(-c2ccc3ncnc(Nc4ccc(OCc5cccc(F)c5)c(Cl)c4)c3c2)o1 [lapatinib]
Method in brief: (§1)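 K562 pellets were dounce-homogenised in PBS pH 7.4 containing 1 mM MgCl2, and the crude extract, at 1 mg/mL protein, was exposed to 10 μM compound for 30 min. Aliquots were heated for 3 min across 48°C-58°C, pooled, brought to 0.5% NP-40 at 4°C and spun at 21,000xg for 90 min, with the supernatant taken as soluble protein. TMTpro 16plex LC-MS/MS with equalised channel sums quantified that protein. Values are log-two fold changes in thermal stability relative to solvent controls, taken from duplicates.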

pictilisib = compound: CS(=O)(=O)N1CCN(Cc2cc3nc(-c4cccc5[nH]ncc45)nc(N4CCOCC4)c3s2)CC1 [pictilisib]
Method in brief: as §1

crizotinib = compound: C[C@@H](Oc1cc(-c2cnn(C3CCNCC3)c2)cnc1N)c1c(Cl)ccc(F)c1Cl [crizotinib]
Method in brief: as §1

[1] = compound: C[C@H](C1=CC=C(C=C1)C(=O)NC2=C3C=CNC3=NC=C2)N
Method in brief: as §1

duvelisib = compound: C[C@H](Nc1ncnc2nc[nH]c12)c1cc2cccc(Cl)c2c(=O)n1-c1ccccc1 [duvelisib]
Method in brief: as §1

gandotinib = compound: Cc1cc(Nc2cc(CN3CCOCC3)c3nc(C)c(Cc4ccc(Cl)cc4F)n3n2)n[nH]1 [gandotinib]
Method in brief: as §1

tozasertib = compound: Cc1cc(Nc2cc(N3CCN(C)CC3)nc(Sc3ccc(NC(=O)C4CC4)cc3)n2)n[nH]1 [tozasertib]
Method in brief: as §1

doramapimod = compound: Cc1ccc(-n2nc(C(C)(C)C)cc2NC(=O)Nc2ccc(OCCN3CCOCC3)c3ccccc23)cc1 [doramapimod]
Method in brief: as §1

bafetinib = compound: Cc1ccc(NC(=O)c2ccc(CN3CC[C@H](N(C)C)C3)c(C(F)(F)F)c2)cc1Nc1nccc(-c2cncnc2)n1 [bafetinib]
Method in brief: as §1

[2] = compound: Cc1cccc(CC(=O)N2CCc3c2ccc(-c2cn(C)c4ncnc(N)c24)c3F)n1
Method in brief: as §1

nilotinib = compound: Cc1cn(-c2cc(NC(=O)c3ccc(C)c(Nc4nccc(-c5cccnc5)n4)c3)cc(C(F)(F)F)c2)cn1 [nilotinib]
Method in brief: as §1

[3] = compound: Cc1nc(Nc2n[nH]c3c2CN(C(=O)N[C@H](CN(C)C)c2ccccc2)C3(C)C)c2sccc2n1
Method in brief: as §1

dasatinib = compound: Cc1nc(Nc2ncc(C(=O)Nc3c(C)cccc3Cl)s2)cc(N2CCN(CCO)CC2)n1 [dasatinib]
Method in brief: as §1

[4] = compound: Cc1ncc(-c2ccnc(Nc3ccc(S(C)(=O)=O)cc3)n2)n1C(C)C
Method in brief: as §1

[5] = compound: Cn1cc(-c2ccc3c(c2)CCN3C(=O)Cc2cccc(C(F)(F)F)c2)c2c(N)ncnc21
Method in brief: as §1

quisinostat = compound: Cn1cc(CNCC2CCN(c3ncc(C(=O)NO)cn3)CC2)c2ccccc21 [quisinostat]
Method in brief: as §1

tipifarnib = compound: Cn1cncc1[C@@](N)(c1ccc(Cl)cc1)c1ccc2c(c1)c(-c1cccc(Cl)c1)cc(=O)n2C [tipifarnib]
Method in brief: as §1

[6] = compound: NC(=O)Nc1cc(-c2cccc(F)c2)sc1C(=O)N[C@H]1CCCNC1
Method in brief: as §1

[7] = compound: NC(=O)c1cnc(N[C@@H]2CCCC[C@@H]2N)nc1Nc1cccc(-n2nccn2)c1
Method in brief: as §1

[8] = compound: NC1(c2ccc(-c3nc4ccn5c(=O)[nH]nc5c4cc3-c3ccccc3)cc2)CCC1
Method in brief: as §1

Sequence of UniProt P31949 (P31949 whole entry, looked up): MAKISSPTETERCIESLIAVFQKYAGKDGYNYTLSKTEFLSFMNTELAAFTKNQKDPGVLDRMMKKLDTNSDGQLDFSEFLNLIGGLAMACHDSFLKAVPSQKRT
Sequence of UniProt P18754 (P18754 whole entry, looked up): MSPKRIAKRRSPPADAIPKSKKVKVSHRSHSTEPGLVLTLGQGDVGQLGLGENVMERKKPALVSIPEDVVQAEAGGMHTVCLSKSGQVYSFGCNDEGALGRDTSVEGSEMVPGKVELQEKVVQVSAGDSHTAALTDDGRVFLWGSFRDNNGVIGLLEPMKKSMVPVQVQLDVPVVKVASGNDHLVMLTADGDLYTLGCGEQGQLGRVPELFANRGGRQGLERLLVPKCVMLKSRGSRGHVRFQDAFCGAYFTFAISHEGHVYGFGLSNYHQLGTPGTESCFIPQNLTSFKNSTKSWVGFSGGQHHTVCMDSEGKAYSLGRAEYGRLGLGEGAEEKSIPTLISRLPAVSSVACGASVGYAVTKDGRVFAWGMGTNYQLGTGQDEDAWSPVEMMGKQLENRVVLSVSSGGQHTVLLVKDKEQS
Sequence of UniProt Q9HBH5 (Q9HBH5 whole entry, looked up): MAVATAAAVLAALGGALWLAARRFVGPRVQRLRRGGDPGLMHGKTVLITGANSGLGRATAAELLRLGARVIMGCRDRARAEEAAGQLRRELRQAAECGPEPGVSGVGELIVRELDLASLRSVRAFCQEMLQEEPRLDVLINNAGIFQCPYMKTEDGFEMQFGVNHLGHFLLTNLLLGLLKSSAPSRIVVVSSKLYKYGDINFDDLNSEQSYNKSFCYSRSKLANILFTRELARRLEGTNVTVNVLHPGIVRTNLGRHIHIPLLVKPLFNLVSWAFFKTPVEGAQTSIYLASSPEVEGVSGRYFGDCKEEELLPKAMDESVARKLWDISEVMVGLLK
Sequence of UniProt Q9H0U4 (Q9H0U4 whole entry, looked up): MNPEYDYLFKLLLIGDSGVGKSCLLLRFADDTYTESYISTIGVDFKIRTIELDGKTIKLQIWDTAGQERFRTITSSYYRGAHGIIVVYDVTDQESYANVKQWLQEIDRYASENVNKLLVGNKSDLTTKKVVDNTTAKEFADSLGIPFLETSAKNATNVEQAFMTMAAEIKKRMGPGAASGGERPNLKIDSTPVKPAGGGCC
Sequence of UniProt Q9NR31 (Q9NR31 whole entry, looked up): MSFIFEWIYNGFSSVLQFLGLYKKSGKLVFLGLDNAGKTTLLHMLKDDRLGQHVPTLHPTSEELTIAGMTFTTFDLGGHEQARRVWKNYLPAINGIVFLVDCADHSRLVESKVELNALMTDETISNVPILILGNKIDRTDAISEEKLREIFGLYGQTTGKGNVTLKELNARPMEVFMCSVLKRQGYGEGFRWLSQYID
Sequence of UniProt O60518 (O60518 whole entry, looked up): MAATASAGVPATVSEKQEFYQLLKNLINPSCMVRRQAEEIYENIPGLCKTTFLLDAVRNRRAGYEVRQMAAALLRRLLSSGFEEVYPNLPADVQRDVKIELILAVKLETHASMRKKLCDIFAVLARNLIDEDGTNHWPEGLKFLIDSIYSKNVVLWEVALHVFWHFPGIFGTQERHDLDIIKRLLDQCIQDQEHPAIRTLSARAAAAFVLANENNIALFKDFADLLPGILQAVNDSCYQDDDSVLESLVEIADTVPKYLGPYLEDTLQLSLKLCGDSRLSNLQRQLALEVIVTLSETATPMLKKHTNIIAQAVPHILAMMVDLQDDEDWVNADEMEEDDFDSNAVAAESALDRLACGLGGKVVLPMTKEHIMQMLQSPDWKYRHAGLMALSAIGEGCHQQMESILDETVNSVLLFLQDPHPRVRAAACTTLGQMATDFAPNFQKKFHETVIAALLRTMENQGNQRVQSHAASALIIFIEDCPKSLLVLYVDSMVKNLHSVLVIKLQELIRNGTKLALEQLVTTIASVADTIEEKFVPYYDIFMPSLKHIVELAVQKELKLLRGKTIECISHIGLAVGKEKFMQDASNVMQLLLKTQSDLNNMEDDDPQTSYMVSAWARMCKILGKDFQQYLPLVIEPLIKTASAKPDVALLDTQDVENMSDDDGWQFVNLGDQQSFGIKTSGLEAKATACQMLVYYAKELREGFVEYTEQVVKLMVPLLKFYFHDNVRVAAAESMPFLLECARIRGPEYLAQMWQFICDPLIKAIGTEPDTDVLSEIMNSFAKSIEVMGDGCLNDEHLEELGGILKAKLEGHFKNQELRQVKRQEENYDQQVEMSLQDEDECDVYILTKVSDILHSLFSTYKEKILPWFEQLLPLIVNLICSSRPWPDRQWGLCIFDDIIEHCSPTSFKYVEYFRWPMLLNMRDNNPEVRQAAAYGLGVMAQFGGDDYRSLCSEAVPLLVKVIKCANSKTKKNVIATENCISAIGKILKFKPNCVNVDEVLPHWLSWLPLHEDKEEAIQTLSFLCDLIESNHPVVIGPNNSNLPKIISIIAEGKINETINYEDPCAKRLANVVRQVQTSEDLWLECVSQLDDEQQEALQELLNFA
Sequence of UniProt P23921 (P23921 whole entry, looked up): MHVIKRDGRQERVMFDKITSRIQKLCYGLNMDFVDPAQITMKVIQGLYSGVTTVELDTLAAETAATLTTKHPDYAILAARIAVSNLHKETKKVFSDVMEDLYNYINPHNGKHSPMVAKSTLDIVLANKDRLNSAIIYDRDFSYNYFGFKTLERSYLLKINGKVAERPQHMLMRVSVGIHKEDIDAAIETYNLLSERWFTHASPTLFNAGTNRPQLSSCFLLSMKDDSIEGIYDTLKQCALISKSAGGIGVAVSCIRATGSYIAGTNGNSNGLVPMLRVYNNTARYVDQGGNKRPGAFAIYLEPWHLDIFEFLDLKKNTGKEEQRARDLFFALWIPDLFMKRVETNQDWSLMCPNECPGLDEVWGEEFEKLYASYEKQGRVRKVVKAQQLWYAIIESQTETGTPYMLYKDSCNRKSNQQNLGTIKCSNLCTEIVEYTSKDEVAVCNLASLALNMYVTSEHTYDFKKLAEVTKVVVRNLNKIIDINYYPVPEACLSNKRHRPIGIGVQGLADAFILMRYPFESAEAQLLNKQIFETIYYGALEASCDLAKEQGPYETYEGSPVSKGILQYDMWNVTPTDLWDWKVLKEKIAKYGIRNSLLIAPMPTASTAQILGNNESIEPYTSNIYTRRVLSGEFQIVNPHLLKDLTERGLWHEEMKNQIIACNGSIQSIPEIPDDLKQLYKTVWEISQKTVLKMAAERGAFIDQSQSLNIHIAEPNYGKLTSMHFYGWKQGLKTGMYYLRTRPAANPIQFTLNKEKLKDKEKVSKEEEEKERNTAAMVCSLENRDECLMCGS
Sequence of UniProt Q6NUQ1 (Q6NUQ1 whole entry, looked up): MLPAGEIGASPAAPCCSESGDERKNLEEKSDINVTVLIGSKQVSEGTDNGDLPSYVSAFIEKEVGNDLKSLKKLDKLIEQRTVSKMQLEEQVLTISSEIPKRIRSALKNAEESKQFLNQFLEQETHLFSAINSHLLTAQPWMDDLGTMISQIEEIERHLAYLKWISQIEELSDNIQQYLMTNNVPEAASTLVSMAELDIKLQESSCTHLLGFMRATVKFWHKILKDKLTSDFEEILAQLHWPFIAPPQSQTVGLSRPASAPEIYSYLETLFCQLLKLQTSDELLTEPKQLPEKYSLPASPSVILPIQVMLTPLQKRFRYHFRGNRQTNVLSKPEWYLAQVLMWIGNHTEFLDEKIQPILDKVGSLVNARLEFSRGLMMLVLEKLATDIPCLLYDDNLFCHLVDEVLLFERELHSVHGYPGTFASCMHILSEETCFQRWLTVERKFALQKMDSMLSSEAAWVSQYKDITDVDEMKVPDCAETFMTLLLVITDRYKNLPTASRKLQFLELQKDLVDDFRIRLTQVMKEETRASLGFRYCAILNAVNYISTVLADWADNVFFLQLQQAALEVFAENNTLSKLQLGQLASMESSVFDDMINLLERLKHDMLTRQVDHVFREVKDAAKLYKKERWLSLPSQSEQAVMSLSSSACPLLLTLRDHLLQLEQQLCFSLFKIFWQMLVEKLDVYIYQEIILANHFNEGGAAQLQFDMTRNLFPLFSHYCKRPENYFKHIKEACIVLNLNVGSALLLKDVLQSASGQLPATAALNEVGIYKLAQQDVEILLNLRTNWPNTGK

Row | Target | log2 fold change (lapatinib) | log2 fold change (pictilisib) | log2 fold change (crizotinib) | log2 fold change [1] | log2 fold change (duvelisib) | log2 fold change (gandotinib) | log2 fold change (tozasertib) | log2 fold change (doramapimod) | log2 fold change (bafetinib) | log2 fold change [2] | log2 fold change (nilotinib) | log2 fold change [3] | log2 fold change (dasatinib) | log2 fold change [4] | log2 fold change [5] | log2 fold change (quisinostat) | log2 fold change (tipifarnib) | log2 fold change [6] | log2 fold change [7] | log2 fold change [8]
1 | RRM1 (UniProt P23921) | 0.003 | 0.01 | -0.025 | -0.004 | -0.052 | -0.028 | -0.036 | -0.017 | -0.018 | 0.001 | -0.003 | 0.008 | -0.026 | 0.001 | 0.016 | -0.018 | 0.007 | 0.016 | -0.002 | -0.038
2 | RDH14 (UniProt Q9HBH5) | 0.082 | -0.028 | 0.009 | -0.191 | 0.002 | 0.176 | 0.043 | 0 | -0.005 | 0.198 | 0.008 | -0.006 | 0.023 | 0.004 | 0.009 | -0.016 | 0.065 | -0.011 | -0.077 | 0.048
3 | RCC1 isoform 2 (UniProt P18754) | -0.018 | 0.009 | -0.063 | -0.019 | 0.017 | -0.066 | 0.011 | -0.017 | -0.01 | 0.034 | 0.024 | -0.024 | -0.071 | 0.021 | 0.034 | 0.001 | -0.011 | 0.027 | -0.02 | -0.043
4 | RINT1 (UniProt Q6NUQ1) | -0.069 | -0.065 | -0.06 | -0.058 | 0.046 | -0.039 | 0.025 | 0.069 | -0.058 | 0.132 | 0.043 | 0.075 | -0.115 | 0.028 | 0.012 | -0.029 | -0.044 | 0.071 | 0.001 | -0.014
5 | S100A11 (UniProt P31949) | 0.105 | 0.006 | 0.02 | 0.097 | 0.052 | -0.042 | -0.043 | 0.003 | -0.039 | -0.032 | 0.067 | 0.007 | 0.013 | 0.056 | -0.02 | 0.05 | 0.041 | -0.033 | 0 | -0.006
6 | SAR1A (UniProt Q9NR31) | 0.101 | 0.191 | -0.056 | 0.033 | 0.002 | 0.341 | 0.027 | 0.504 (active) | -0.022 | 0.156 | 0.145 | 0.164 | 0.017 | -0.009 | 0.01 | 0.095 | -0.172 | -0.055 | -0.154 | -0.045
7 | RAB1B (UniProt Q9H0U4) | 0.021 | 0.053 | 0.031 | -0.35 (active) | 0.033 | 0.156 | 0.011 | -0.052 | -0.038 | 0.242 (active) | 0.016 | 0.003 | -0.058 | -0.029 | -0.001 | 0.016 | -0.04 | -0.052 | -0.041 | 0.002
8 | RANBP6 (UniProt O60518) | -0.007 | -0.005 | -0.125 | -0.067 | 0.019 | -0.01 | 0.012 | 0.039 | 0.016 | 0.148 | 0.039 | -0.036 | -0.002 | -0.071 | 0.049 | -0.063 | -0.072 | 0.055 | 0.062 | -0.06
